# What was measured:
# Experiment in all cases: yeast three-hybrid, YBZ-1, SC-Leu-His + 0.5 mM 3-AT, 4 days
# Conditions in all cases: tags: N-Gal4 AD-HA kept; label: inside an RPR1-promoter hybrid RNA with tandem MS2 sites; ssRNA
# PUM1 PUF domain R1-KRT = PUM1 PUF domain R1-KRT (Homo sapiens, UniProt Q14671 828-1176, S863K;Q867T)
# In short: (§1)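 Each repeat of the Pumilio-1 PUF domain was randomized at its three base-contacting residues, and these libraries were co-expressed from a centromeric plasmid with matching RNA elements in strain YBZ-1. After four days on SC-Leu (input) or SC-Leu-His + 0.5 mM 3-AT (selection), the repeat regions were PCR-amplified and Illumina-sequenced. The interaction score compares variant frequency between input and selection as a log change, computed in log2 with a pseudocount of 1 for absent variants.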
# PUM1 PUF domain R5-PRQ = PUM1 PUF domain R5-PRQ (Homo sapiens, UniProt Q14671 828-1176, C1007P)
# In short: as §1
# PUM1 PUF domain R2-AWD = PUM1 PUF domain R2-AWD (Homo sapiens, UniProt Q14671 828-1176, N899A;Y900W;Q903D)
# In short: as §1
# PUM1 PUF domain R2-SWP = PUM1 PUF domain R2-SWP (Homo sapiens, UniProt Q14671 828-1176, N899S;Y900W;Q903P)
# In short: as §1
# PUM1 PUF domain R5-EYG = PUM1 PUF domain R5-EYG (Homo sapiens, UniProt Q14671 828-1176, C1007E;R1008Y;Q1011G)
# In short: as §1
# PUM1 PUF domain R5-RDG = PUM1 PUF domain R5-RDG (Homo sapiens, UniProt Q14671 828-1176, C1007R;R1008D;Q1011G)
# In short: as §1
# PUM1 PUF domain R1-IRR = PUM1 PUF domain R1-IRR (Homo sapiens, UniProt Q14671 828-1176, S863I;Q867R)
# In short: as §1
# PUM1 PUF domain R8-KKP = PUM1 PUF domain R8-KKP (Homo sapiens, UniProt Q14671 828-1176, N1122K;Y1123K;Q1126P)
# In short: as §1
# PUM1 PUF domain R3-IWM = PUM1 PUF domain R3-IWM (Homo sapiens, UniProt Q14671 828-1176, C935I;R936W;Q939M)
# In short: as §1
sequence,measurement,setting,value
GGCUAGAACUAGUGGAUCCCCCGGCGCCCGGCGGCUCGAGCCCGGGUAAGUGUAAAUGGUCUGCAUGCCGCCGGGCGCCAUGCCUGCAGGUCGACUCUAGAAAACAUG,binding signal,PUM1 PUF domain R1-KRT,4.9 log2 enrichment (interaction score)
GGCUAGAACUAGUGGAUCCCCCGGCGCCCGGCGGCUCGAGCCCGGGUAAGUGUAAAUAGUCUGCAUGCCGCCGGGCGCCAUGCCUGCAGGUCGACUCUAGAAAACAUG,binding signal,PUM1 PUF domain R5-PRQ,3.84 log2 enrichment (interaction score)
GGCUAGAACUAGUGGAUCCCCCGGCGCCCGGCGGCUCGAGCCCGGGUAAGUGUAAAAAGUCUGCAUGCCGCCGGGCGCCAUGCCUGCAGGUCGACUCUAGAAAACAUG,binding signal,PUM1 PUF domain R2-AWD,6.66 log2 enrichment (interaction score)
same,binding signal,PUM1 PUF domain R2-SWP,5.19 log2 enrichment (interaction score)
GGCUAGAACUAGUGGAUCCCCCGGCGCCCGGCGGCUCGAGCCCGGGUAAGUGUGAAUAGUCUGCAUGCCGCCGGGCGCCAUGCCUGCAGGUCGACUCUAGAAAACAUG,binding signal,PUM1 PUF domain R5-EYG,4.35 log2 enrichment (interaction score)
same,binding signal,PUM1 PUF domain R5-RDG,2.49 log2 enrichment (interaction score)
GGCUAGAACUAGUGGAUCCCCCGGCGCCCGGCGGCUCGAGCCCGGGUAAGUGUAAAUCGUCUGCAUGCCGCCGGGCGCCAUGCCUGCAGGUCGACUCUAGAAAACAUG,binding signal,PUM1 PUF domain R1-IRR,2.25 log2 enrichment (interaction score)
GGCUAGAACUAGUGGAUCCCCCGGCGCCCGGCGGCUCGAGCCCGGGUAAGUGUAAAUUGUCUGCAUGCCGCCGGGCGCCAUGCCUGCAGGUCGACUCUAGAAAACAUG,binding signal,PUM1 PUF domain R1-IRR,2.12 log2 enrichment (interaction score)
GGCUAGAACUAGUGGAUCCCCCGGCGCCCGGCGGCUCGAGCCCGGGUAAGCGUAAAUAGUCUGCAUGCCGCCGGGCGCCAUGCCUGCAGGUCGACUCUAGAAAACAUG,binding signal,PUM1 PUF domain R8-KKP,3.24 log2 enrichment (interaction score)
GGCUAGAACUAGUGGAUCCCCCGGCGCCCGGCGGCUCGAGCCCGGGUAAGUGUAAGUAGUCUGCAUGCCGCCGGGCGCCAUGCCUGCAGGUCGACUCUAGAAAACAUG,binding signal,PUM1 PUF domain R3-IWM,4.14 log2 enrichment (interaction score)
GGCUAGAACUAGUGGAUCCCCCGGCGCCCGGCGGCUCGAGCCCGGGUAAGUGUAAAGAGUCUGCAUGCCGCCGGGCGCCAUGCCUGCAGGUCGACUCUAGAAAACAUG,binding signal,PUM1 PUF domain R2-SWP,7.17 log2 enrichment (interaction score)
